The test system of assay [1] is IL-6-GFP PC-9GR. As to the kind of experiment: cell viability (CCK-8 OD) relative to DMSO control (fraction of control); higher = more viable cells. As to conditions: compound concentration: 10 uM; treatment time: 48 h. The gist of the method: (§1)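 PC-9 and PC-9GR lung cancer cells expressing lentiviral IL-6-GFP were plated at 3000 cells/well in 96-well plates and treated for 48 h with each library compound at a final 10 μM. Viability was determined by CCK-8 absorbance as a ratio of each well's optical density to the vehicle control well.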

The test system of assay [2] is IL-6-GFP PC-9. Described as above. As to conditions: compound concentration: 10 uM; treatment time: 48 h. The procedure, abridged:
as §1

± gives the standard deviation of the averaged measurements.

Turning to `CS(=O)(=O)O.N#CC1(c2ccc(NC(=O)c3cccnc3NCc3ccncc3)cc2)CCCC1`, the cell viability in assay [1] turned out to be 1.32 ± 0.072; in assay [2], 0.887 ± 0.084.

With `COc1cc(C2c3cc4c(cc3C(OC3OC5COC(c6cccs6)OC5C(O)C3O)C3COC(=O)C23)OCO4)cc(OC)c1O` (stereo unspecified) [Teniposide], the values for the cell viability in assay [1] and in assay [2] were 0.0642 ± 0.047 and 0.121 ± 0.035, respectively.

Take `C[Se]CC[C@H](N)C(=O)O` [L-SelenoMethionine]: the cell viability in assay [1] was 1.19 ± 0.22; in assay [2], 1.28 ± 0.098.

As for `NC(CCC(=O)NC(CS)C(=O)NCC(=O)O)C(=O)O` (stereo unspecified) [Glutathione], the figures for the cell viability in assay [1] and in assay [2] were 1.06 ± 0.11 and 1.1 ± 0.15, respectively.

On to `CC1CC2C3CC(F)C4=CC(=O)C=CC4(C)C3(F)C(O)CC2(C)C1(O)C(=O)CO` (stereo unspecified) [Diflorasone], for which the cell viability in assay [1] was determined as 0.825 ± 0.11; in assay [2] it was 0.833 ± 0.23.

For the molecule `NC(CC(=O)N1CCn2c(nnc2C(F)(F)F)C1)Cc1cc(F)c(F)cc1F` (stereo unspecified) [Sitagliptin], the cell viability is 1.62 ± 0.63 in assay [1] and 1.14 ± 0.12 in assay [2].

Regarding `Cc1nc2ccc(CN(C)c3ccc(C(=O)NC(CCC(=O)O)C(=O)O)s3)cc2c(=O)[nH]1` (stereo unspecified) [Raltitrexed], the figures for the cell viability in assay [1] and in assay [2] were 0.5349 ± 0.0032 and 0.506 ± 0.17, respectively.

Take `CCC(C)C(=O)OC1CC(C)C=C2C=CC(C)C(CCC3CC(O)CC(=O)O3)C21` (stereo unspecified) [Lovastatin]: the results for the cell viability in assay [1] and in assay [2] were 1.23 ± 0.028 and 0.619 ± 0.019, respectively.

For `CCCCNC(=O)NS(=O)(=O)c1ccc(C)cc1` [Tolbutamide], the cell viability in assay [1] stood at 1.13 ± 0.081; in assay [2] it was 1.2 ± 0.16.

Turning to `Cc1c(O)c(C)c2c(c1O)C(=O)CC(c1ccc(O)cc1)O2` (stereo unspecified) [Farrerol], the results for the cell viability in assay [1] and in assay [2] were 1.19 ± 0.11 and 1.05 ± 0.037, respectively.

Take `CCN(CC)CCNC(=O)c1c(C)[nH]c(/C=C2\C(=O)Nc3ccc(F)cc32)c1C` [Sunitinib]: the cell viability in assay [1] was 0.573 ± 0.2; in assay [2], 0.911 ± 0.27.

Regarding `CCN1CCN(Cc2ccc(Nc3ncc(F)c(-c4cc(F)c5nc(C)n(C(C)C)c5c4)n3)nc2)CC1.CS(=O)(=O)O`, the cell viability in assay [1] was 0.42 ± 0.27; in assay [2] it was 0.415 ± 0.016.

For the molecule `Cc1c(N)c(=O)n(-c2ccccc2)n1C` [4-Aminoantipyrine], the values for the cell viability in assay [1] and in assay [2] were 0.98 ± 0.13 and 1.212 ± 0.0049, respectively.

`CCC1/C=C(\C)CC(C)CC(OC)C2OC(O)(C(=O)C(=O)N3CCCCC3C(=O)OC(/C(C)=C/C3CCC(Cl)C(OC)C3)C(C)C(O)CC1=O)C(C)CC2OC` (stereo unspecified) [Pimecrolimus]: the cell viability in assay [1] came out at 1 ± 0.18; in assay [2], 1.02 ± 0.071.

Turning to `O=C(O)Cc1ccccc1Nc1c(Cl)cccc1Cl.OCCN1CCCC1` [Diclofenac Epolamine], the cell viability in assay [1] amounted to 1.34 ± 0.62; in assay [2], 1.06 ± 0.16.

As for `COc1cc2ncnc(Nc3ccc(F)c(Cl)c3)c2cc1OCCCN1CCOCC1.Cl` [Gefitinib hydrochloride], the cell viability in assay [1] is 0.91868 ± 0.00075; in assay [2], 0.6584 ± 0.0058.

On to `O=C(O)CCCN1CCC(OC(c2ccc(Cl)cc2)c2ccccn2)CC1.O=S(=O)(O)c1ccccc1` (stereo unspecified) [Bepotastine Besilate], for which the cell viability is 0.9937 ± 0.0023 in assay [1] and 0.84 ± 0.015 in assay [2].

As to `O=C1Nc2ccccc2/C1=C1\Nc2ccccc2C1=O` [Indirubin], the cell viability in assay [1] came to 1.28 ± 0.29; in assay [2], 0.916 ± 0.059.

In the case of `CC1CNc2c(cccc2S(=O)(=O)NC(CCCNC(=N)N)C(=O)N2CCC(C)CC2C(=O)O)C1.O` (stereo unspecified) [Argatroban Monohydrate], the results for the cell viability in assay [1] and in assay [2] were 1.49 ± 0.35 and 1.12 ± 0.23, respectively.

`CC(Nc1ncnc2[nH]cnc12)c1cc2cccc(Cl)c2c(=O)n1-c1ccccc1` (stereo unspecified) [Duvelisib (IPI-145, INK1197)]: the cell viability in assay [1] was determined as 1.42 ± 0.39; in assay [2], 1.1 ± 0.12.

For `COC(=O)c1cc(OC)c2c(c1-c1c(CO)cc(OC)c3c1OCO3)OCO2` [Bicyclol], the cell viability in assay [1] was determined as 1.16 ± 0.29; in assay [2] it was 0.934 ± 0.097.

In the case of `CCC(=O)NS(=O)(=O)c1ccc(-c2c(-c3ccccc3)noc2C)cc1` [Parecoxib], the cell viability in assay [1] turned out to be 1.06 ± 0.1; in assay [2], 1.26 ± 0.014.

`COc1cccc2c1C(=O)c1c(O)c3c(c(O)c1C2=O)CC(O)(C(=O)CO)CC3OC1CC(N)C(OC2CCCCO2)C(C)O1` (stereo unspecified) [Pirarubicin]: the cell viability in assay [1] came out at 0.33 ± 0.12; in assay [2], 0.208 ± 0.13.

On to `Cc1nccn1CC1CCc2c(c3ccccc3n2C)C1=O.Cl` (stereo unspecified) [Ondansetron HCl], for which the figures for the cell viability in assay [1] and in assay [2] were 1.24 ± 0.19 and 1.18 ± 0.093, respectively.

With `CN1C2=CC(=O)/C(=N\NC(N)=O)C=C2CC1S(=O)(=O)[O-].[Na+]` (stereo unspecified) [Carbazochrome sodium sulfonate (AC-17)], the cell viability in assay [1] was 1.16 ± 0.028; in assay [2], 1.04 ± 0.16.

Take `O.S=c1nc[nH]c2nc[nH]c12` [6-Mercaptopurine (6-MP) Monohydrate]: the cell viability in assay [1] came to 0.92 ± 0.11; in assay [2], 0.978 ± 0.19.

With `N#CC1(c2ccc(NC(=O)c3cccnc3NCc3ccncc3)cc2)CCCC1` [Apatinib], the cell viability in assay [1] was 0.0432 ± 0.2; in assay [2] it was 1.177 ± 0.0032.

With `CCCCC1(COC(=O)CCC(=O)O)C(=O)N(c2ccccc2)N(c2ccccc2)C1=O` [Suxibuzone], the cell viability in assay [1] came to 0.768 ± 0.21; in assay [2], 1.07 ± 0.21.

These data come from the supplement of paper PMC8866396.
